# Measurements as given in the supplement of paper PMC8387472.
# Structures can show the parent of a compound that is named as a salt. ± gives the standard deviation of the averaged measurements.
# Test system: mESC LDLR-Dup GFP reporter (SpCas9 MH-deletion repair)
# Experiment: fraction of GFP+ cells relative to DMSO control (fold change); higher = more MH-deletion repair to in-frame LDLR (or more editing)
# Settings: 2 µM; 7 days post-transfection
row,Structure (SMILES),fraction of GFP+ cells
1,COc1cc2c(cc1O)CC[C@@H]1[C@@H]2CC[C@]2(C)[C@@H](O)CC[C@@H]12 [2-Methoxyestradiol (2-MeOE2)],0.441 ± 0.088
2,O=c1nc(N2CCOCC2)oc2c(-c3cccc4c3sc3ccccc34)cccc12,0.761 ± 0.24
3,CCCCCCCCCCCCCC(=S)NCCCC[C@H](NC(=O)OCc1ccccc1)C(=O)Nc1ccccc1 [Thiomyristoyl],0.948 ± 0.9
4,O=NN(CCCl)C(=O)NC1CCCCC1 [Lomustine],1.11 ± 0.11
5,CCC[C@H](NC(=O)/C(C#N)=C/c1cccc(Br)n1)c1ccccc1 [Degrasyn (WP1130)],0.638 ± 0.12
6,N=C(NOCC(O)CN1CCCCC1)c1cccnc1 (stereo not given),0.805 ± 0.12
7,O=C1C[C@@H](c2ccc(O)cc2)Oc2cc(O)cc(O)c21 [Naringenin],0.997 ± 0.18
8,C[C@H](CN(C)C)Oc1nc(Nc2cc3cccc(Cl)c3cn2)cnc1C#N,1.28 ± 0.15
9,CC(C)=CCC[C@](C)(O)[C@H]1CC[C@]2(C)[C@@H]1[C@H](O)C[C@@H]1[C@@]3(C)CC[C@H](O)C(C)(C)[C@@H]3[C@@H](O)C[C@]12C [(20S)-Protopanaxatriol],1.02 ± 0.14
10,Nc1nc(F)nc2c1ncn2[C@@H]1O[C@H](CO)[C@@H](O)[C@@H]1O [Fludarabine],0.867 ± 0.35
11,CCCC(CCC)C(=O)O [valproic acid],0.696 ± 0.13
12,Cc1cnc(-c2ccccc2C(C)C)nc1NCc1ccc(-n2ccnn2)cc1,0.373 ± 0.22
13,O=CN1CC/C(=C/c2ccc3c(c2)OCO3)C1=O,0.833 ± 0.28
14,O=C(O[C@@H]1Cc2c(O)cc(O)cc2O[C@@H]1c1cc(O)c(O)c(O)c1)c1cc(O)c(O)c(O)c1 [(-)-Epigallocatechin Gallate],0.828 ± 0.097
15,O=c1oc2c(O)c(O)cc3c(=O)oc4c(O)c(O)cc1c4c23 [Ellagic acid],0.913 ± 0.11
16,CCN1CCN(Cc2ccc(Nc3ncc(F)c(-c4cc(F)c5nc(C)n(C(C)C)c5c4)n3)nc2)CC1,0.684 ± 0.039
17,Nc1nc(F)nc2c1ncn2[C@@H]1O[C@H](COP(=O)(O)O)[C@@H](O)[C@@H]1O [Fludarabine Phosphate],0.855 ± 0.23
18,COc1cc2c(Nc3ccc(NC(=O)c4ccccc4)cc3)ncnc2cc1OCCCN1CCOCC1,0.59 ± 0.2

row,Structure (SMILES),fraction of GFP+ cells
1,O=c1ccn([C@@H]2O[C@H](CO)[C@@H](O)[C@H]2O)c(=O)[nH]1 [Uridine],1.24 ± 0.54
2,Nc1nc2[nH]cc(CCc3ccc(C(=O)N[C@@H](CCC(=O)O)C(=O)O)cc3)c2c(=O)[nH]1 [Pemetrexed Disodium Hydrate],1.69 ± 0.34
3,CC(C)(O)C1CCC(C)(C2C(O)CC3(C)C4CC(O)C5C(C)(C)C(O)CCC56CC46CCC23C)O1 (stereo not given) [Cyclogalegenol],0.875 ± 0.24
4,C/C(=C\C(=O)Nc1ccccc1C(=O)O)c1ccc2ccccc2c1,0.984 ± 0.45
5,CN(N=O)C(=O)NC1C(O)OC(CO)C(O)C1O (stereo not given) [Streptozotocin (STZ)],2.1 ± 0.29
6,O=C(NCc1cccc(O)c1)Nc1nc(-c2ccncc2)cs1,1.11 ± 0.49
7,O=c1[nH]c(=O)n(C2CCCO2)cc1F (stereo not given),1.06 ± 0.28
8,COc1c(N2C[C@@H]3CCCN[C@@H]3C2)c(F)cc2c(=O)c(C(=O)O)cn(C3CC3)c12 [Moxifloxacin HCl],0.624 ± 0.29
9,COc1cc2c(c(OC)c1OC)-c1c(cc3c(c1OC)OCO3)CC(C)C(C)C2 (stereo not given) [Schisandrin B (Sch B)],1.02 ± 0.2
10,CCc1c(Cl)c(O)c(Cl)c(O)c1C(=O)O[C@H]1[C@H](O)[C@H](OC)[C@H](OC/C2=C\C=C\C[C@H](O)/C(C)=C/[C@H](CC)[C@@H](O[C@@H]3OC(C)(C)[C@@H](OC(=O)C(C)C)[C@H](O)[C@@H]3O)/C(C)=C/C(C)=C/C[C@@H]([C@@H](C)O)OC2=O)O[C@@H]1C [Fidaxomicin],2.81 ± 0.44
11,CC(C)(C)OC(=O)Nc1ccc(-c2cc(C(=O)NCCCCCCC(=O)NO)no2)cc1,0.902 ± 0.059
12,Cc1nc2c(O)cccc2c(=O)[nH]1,0.926 ± 0.11
13,O=NN(CCCl)C(=O)NCCCl [Carmustine],1 ± 0.078
14,O=C(O)C(Cc1ccccc1[N+](=O)[O-])=NNc1nc(-c2ccc(Cl)c(Cl)c2)cs1 (mixture of isomers),1.15 ± 0.48
15,O=C(O)CCCc1ccccc1 [Sodium Phenylbutyrate],0.708 ± 0.082
16,"CC[C@H](CO)Nc1nc(NCc2ccccc2)c2ncn(C(C)C)c2n1 [Roscovitine (Seliciclib,CYC202)]",1.06 ± 0.096
17,COc1cccc2oc(-c3ccccc3)cc(=O)c12 [5-methoxyflavone],0.869 ± 0.26
